Data from PubChem BioAssay AID1117359 (Southern Research Institute, 2015).
In all, about 1,500 compounds went through this assay and about 460 (31%) were called active.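 Rule for the calls: active = viability at or below 80% at any tested concentration, marking the compound as toxic; inactive = the rest.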 Only a sample is shown. Measured potencies and affinities stand elsewhere.

Assay: THP-1 cell cytotoxicity, dose response, cytotoxicity control for Vif-APOBEC3G degradation inhibitor project, THP-1 cells (AID 1117359)
Conditions: THP-1 viability, CellTiter-Glo luminescence, 72 h; series mostly up to 40 µM

SMILES	outcome
COc1ccc(CC(=O)Oc2ccc(F)c(F)c2)cc1S(=O)(=O)N1CCOCC1	inactive
O=C(NCc1ccc(F)cc1)C1CCC(CNc2c(N3CCCCC3)c(=O)c2=O)CC1 (stereo not given)	inactive
Cc1ccc(C)c(OCCC(=O)Nc2ccccc2C(=O)NC2CC2)c1	inactive
CCC(CC)NC(=O)Nc1ccc(F)cc1F	inactive
CS(=O)(=O)N(C(=O)NC(=O)NC1CCS(=O)(=O)C1)C1CCCCC1 (stereo not given)	inactive
O=C(CNS(=O)(=O)c1ccc2ccccc2c1)Nc1ccc(F)c(F)c1F	inactive
CC(C)(C)NC(=O)CSc1nnc(-c2ccccn2)n1Cc1ccccc1	inactive
COc1ccc(OC)c(NC(=O)COC(=O)c2ccc(OC)c(S(=O)(=O)N3CCOCC3)c2)c1	inactive
COc1ccc(NC(=O)c2ccc(S(=O)(=O)N3CCOCC3)o2)cc1	inactive
CC(=O)Nc1ccc2c(c1)Cc1cc(N3C(=O)C=CC3=O)ccc1-2	inactive
NC(=O)C1CCCN(CC(=O)Nc2ccccc2C(=O)NC2CC2)C1 (stereo not given)	inactive
COC(=O)Cc1cc(=O)n(-c2nc3ccccc3[nH]2)[nH]1	inactive
CC(=O)OCCCNc1cc(Sc2nc3ccccc3s2)c2nonc2c1[N+](=O)[O-]	inactive
CCCC(NCC(=O)Nc1ccccc1C(=O)NC1CC1)c1ccccc1 (stereo not given)	inactive
Cc1ccc(-n2nc(C)c3c(C)c(CCC(=O)O)c(C)nc32)cc1	inactive
CCN(CC)CCCNC(=O)CSc1nc(-c2cccs2)cc(C(F)(F)F)n1	inactive
COCCn1c(N)c(N(Cc2ccccc2)C(=O)C2CCCCC2)c(=O)[nH]c1=O	inactive
O=C(O)c1ccc(NS(=O)(=O)c2cccc(C(=O)Nc3ccc([N+](=O)[O-])cc3)c2)cc1	inactive
O=C(CSCc1ccc(Br)cc1)NC1CC1	inactive
CC(c1ccccc1)N(C)CC(=O)NC(=O)NCCC1=CCCCC1 (stereo not given)	inactive
COC(=O)c1ccc(NC(=O)COc2cccc(-n3cnnn3)c2)cc1	inactive
CCOC(=O)c1csc(N)c1-c1ccc([N+](=O)[O-])cc1	inactive

SMILES	outcome
CCOC(=O)C/C(C)=N\Nc1ccc([N+](=O)[O-])cc1[N+](=O)[O-]	inactive
CCOc1ccccc1NC(=O)CCS(=O)(=O)c1ccc(Br)cc1	inactive
CC(=O)N1CCN(c2nc(-c3ccco3)c3c(c2C#N)CC(C)(C)SC3)CC1	inactive
CC1CCCN(Cc2c(O)ccc3c2O/C(=C\c2ccco2)C3=O)C1 (stereo not given)	inactive
COc1cccc(-c2nc(-c3cccs3)no2)c1	inactive
COc1ccc(C(C)=O)cc1CN1C(=O)NC2(CCCC2)C1=O	inactive
O=C(O)C1Nc2c(Cl)cc(Cl)cc2C2C=CCC12 (stereo not given)	inactive
Cc1ncc(CO)c(/C=N/NC(=O)c2cc(O)c(O)c(O)c2)c1O	inactive
COc1ccc(C(=O)N/N=C/c2cccnc2)cc1	inactive
CCOC(=O)c1nn(-c2ccc(Cl)cc2Cl)c(=N)c(C#N)c1C	inactive
CSc1ncccc1C(=O)NCc1nnc2ccccn12	inactive
COC(=O)C1=C(C)NC(=O)NC1c1ccc2c(c1)OCO2 (stereo not given)	inactive
Cc1cc(C)n2nc(SC(C)C(=O)N3CCCC3)nc2n1 (stereo not given)	inactive
O=C(COC(=O)c1ccccc1Br)Nc1nnc(-c2ccccc2)o1	inactive
O=C(Nc1ccc(F)cc1F)c1noc2c1CCC2	inactive
CCOc1cccc(=O)c2c(C)n(C)c(C)c12	inactive
CCOC(=O)Cn1nc(-c2ccccc2)c2cnc3ccc(C)cc3c21	inactive
COc1ccc(/C=C/C(=O)NC(=S)Nc2ccccn2)cc1	inactive
C[C@@H]1CCCCO[C@H](CN(C)C(=O)c2ccccc2)[C@@H](C)CN([C@H](C)CO)C(=O)c2cc(NC(=O)NC3CCCCC3)ccc2O1	inactive
COc1cccc(/C=N/n2c(-c3cc(C)[nH]n3)n[nH]c2=S)c1	inactive
CS(=O)(=O)N1CCCCC1CCN1CCCCC1 (stereo not given)	inactive
CCOC(=O)c1cccc2c(=O)c(C(=O)c3ccc(Cl)cc3)c(C(=O)OC)[nH]c12	inactive

SMILES	outcome
CCOC(=O)COn1c(=O)c(-c2ccc(Cl)cc2)[n+]([O-])c2ccccc21	inactive
CNC(=O)C(=O)N/N=C/c1cccnc1	inactive
COc1cccc(CN2CCSCC2)c1	inactive
CCNC(=S)Nc1cccc(S(=O)(=O)NC2=NCCC2)c1	inactive
CC(=O)NCCn1c(SCC(=O)Nc2ccc(C)cc2)nc2ccccc2c1=O	inactive
CC(=O)N1CCN(c2ccc(NCc3ccc(F)cc3)cc2)CC1	inactive
CCC(NC(=O)Nc1ccc(O)cc1)(C(F)(F)F)C(F)(F)F	inactive
O=C1/C(=C/c2ccco2)SC(=S)N1c1cccnc1	inactive
O=S(=O)(O)c1cc(O)c2c(O)c(N=Nc3cc(Cl)ccc3O)c(S(=O)(=O)O)cc2c1	inactive
Cc1ccccc1OCCC(=O)Nc1ccccc1C(=O)NC1CC1	inactive
CC(=O)Nc1ccc(OCC(=O)N2CCc3ccccc3C2)cc1	inactive
O=C(Nc1nnc(SCc2c(Cl)cccc2Cl)s1)c1cccc([N+](=O)[O-])c1	inactive
Cc1ccc(N2CC(NC(=O)N3CCN(C(=O)c4ccco4)CC3)CC2=O)cc1 (stereo not given)	inactive
O=C(OCC(=O)N1CCN(C(=O)c2ccco2)CC1)c1cc(-c2ccco2)nc2ccccc12	inactive
COc1cccc(CN2CCNC(=O)C2CC(=O)NCCn2nc(C)cc2C)c1OC (stereo not given)	inactive
Cc1ccccc1C(=O)NCC(=O)OC(C)C(=O)NC(C)CCc1ccccc1 (stereo not given)	inactive
O=C(Nc1nc(-c2ccco2)c(-c2ccco2)s1)C1CCC1	inactive
c1ccc(CSc2nnc(-c3ccco3)c(-c3ccco3)n2)cc1	inactive
CC(C)C[C@H](NC(=O)c1nc[nH]c1C(=O)N1CCN(c2ccccc2)CC1)C(=O)OC(C)(C)C	inactive
O=C(c1ccc2c(c1)[nH]c(=S)n1c3ccccc3nc21)N1CCN(c2cccc(Cl)c2)CC1	inactive
Cc1cccc(N2CCN(CC(O)COc3ccc(Cl)cc3)CC2)c1 (stereo not given)	inactive
COc1ccccc1N1CCN(C(=O)C(F)F)CC1	inactive

SMILES	outcome
COc1cccc(=O)c2c(C)n(-c3ccc(C(=O)O)cc3)c(C)c12	inactive
COc1cc(C(=O)Nc2ccc(N3CCCS3(=O)=O)cc2)c([N+](=O)[O-])cc1OC	inactive
CC(C)Cc1cc(C(=O)Nc2cccc(O)c2)no1	inactive
COc1ccc(S(=O)(=O)N2CCOC2CNC(=O)C(=O)NCc2ccccn2)cc1 (stereo not given)	inactive
Cc1csc(=O)n1CC(=O)OCC(=O)c1ccc(Br)cc1	inactive
O=C(O)/C=C/C(=O)NNc1ncnc2ccccc12	inactive
C=CCn1c(SCC(=O)c2c(N)n(C)c(=O)n(C)c2=O)nnc1-c1ccccc1F	inactive
COc1ccc(CNc2nc3ccccc3n2C)c(O)c1	inactive
COc1ccc2c(=O)c3c(=O)n(-c4ccc(C)cc4)c(-c4ccccc4)nc3oc2c1	inactive
O=[N+]([O-])c1ccc(N/N=C/c2ccc(O)c(O)c2O)c(S(=O)(=O)N2CCOCC2)c1	inactive
Cc1nnc(SCC(=O)N2CCN(c3ccccc3)CC2)n1C1CC1	inactive
CCOC(CCNC(=O)c1cn(C)c(=O)c2c1c1ccccc1n2C)OCC	inactive
Oc1ccc(/C=C/c2cnccn2)cc1	inactive
O=CN/C=C/c1cc(O)ccc1O	inactive
CC1CN(C(=O)COC(=O)Cc2ccc(Cl)cc2)CC(C)O1 (stereo not given)	inactive
CCN(CC(=O)Nc1c(F)cccc1F)C(=O)CSC(=S)N1CCCC1	inactive
O=c1[nH]c2ccccc2c(O)c1-[n+]1ccccc1	inactive
CCc1ccc2c(CN3CCC(C(=O)OC)CC3)cc(=O)oc2c1	inactive
Cc1ccc(CNC(=O)COc2ccc3c(c2)CCC3)cc1	inactive
CCn1c(SCC(=O)OC)nc2sc3c(c2c1=O)CCC3	inactive
Cc1cc(SCC(=O)NCCCN2CCCC2=O)nc2ccccc12	inactive
Cc1cc2c(c(=O)o1)C(c1ccc([N+](=O)[O-])o1)C(C#N)=C(N)O2 (stereo not given)	inactive

SMILES	outcome
CC1CN(S(=O)(=O)c2cc(C(=O)NCc3ccncc3)ccc2Cl)CC(C)O1 (stereo not given)	inactive
CCN(CC(=O)Nc1ccc(NC(C)=O)cc1)C(=O)C1CCCC1	inactive
CN(C)c1ccc(NC(=O)Nc2cccc(Cl)c2)cc1	inactive
COC(=O)C1CCN(c2ccc([N+](=O)[O-])cc2)CC1	inactive
C=CCc1c(C)nc2c(C(=O)O)cnn2c1C	inactive
CC1(C)CCC(=O)c2ccccc21	inactive
O=S(=O)(O)c1cc(O)c2cc(Nc3ccccc3)ccc2c1	inactive
Cn1cc(/C=C/C(=O)N2CCCC(C(=O)c3cccc(C(F)(F)F)c3)C2)cn1 (stereo not given)	inactive
CC1(C)C2CCC1(C)C(OC(=O)C[n+]1ccccc1)C2 (stereo not given)	inactive
CN(C)c1ncc(C2=C(Cl)C(=O)C(N3CCCC3)=C(Cl)C2=O)s1	inactive
CN1CCN(C2=C(Cl)C(=O)C(c3cnc(N4CCCCC4)s3)=C(Cl)C2=O)CC1	inactive
CN1CCN(S(=O)(=O)Cc2ccc(Cl)cc2)CC1	inactive
O=C1C(Cl)=C(N2CCCCC2)C(=O)C(Cl)=C1c1cnc(N2CCCCC2)s1	inactive
CCn1c(CNC(=O)Cc2ccc(OC)cc2)nnc1SCC(=O)Nc1ccc(C(=O)O)cc1	inactive
Cc1cc(O)c(Oc2cc(C)cc(O)c2O)c(O)c1	inactive
Cc1nc(NCc2ccccc2)c2cc[nH]c2n1	inactive
COc1ccc2c(c1)n([O-])c1c([n+]2=O)CCC1	inactive
CC(C)C(NC(N)=O)C(=O)NC1CCCCC1 (stereo not given)	inactive
CN(CC(=O)Nc1cccc(F)c1)C(=O)c1cc(-c2ccco2)nc2ccccc12	inactive
CCc1ccccc1NNC(=O)CCc1ccccc1	inactive
Cn1cnnc1SCC(=O)Nc1ncc([N+](=O)[O-])s1	inactive
C=C(C)C(=O)Nc1cccc(C2=NOC3(C2)C[C@@H](C(N)=O)N(C(=O)CCCCC)C3)c1 (stereo not given in full)	inactive
